Experimental data reported in PubChem BioAssay.
The source made the active and inactive calls. How the calls were made is not given here.

target: Pantothenate synthetase (Mycobacterium tuberculosis (strain ATCC 25618 / H37Rv)) (UniProt P9WIL5); assay: Coupled enzyme confirmation of inhibitors against recombinant Mtb PanC (AID 375); details: coupled enzyme assay; at 10 µM, hits give high values;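 further: 0% = full reaction with vehicle and 100% = no enzyme background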
Sequence (P9WIL5 whole entry, looked up): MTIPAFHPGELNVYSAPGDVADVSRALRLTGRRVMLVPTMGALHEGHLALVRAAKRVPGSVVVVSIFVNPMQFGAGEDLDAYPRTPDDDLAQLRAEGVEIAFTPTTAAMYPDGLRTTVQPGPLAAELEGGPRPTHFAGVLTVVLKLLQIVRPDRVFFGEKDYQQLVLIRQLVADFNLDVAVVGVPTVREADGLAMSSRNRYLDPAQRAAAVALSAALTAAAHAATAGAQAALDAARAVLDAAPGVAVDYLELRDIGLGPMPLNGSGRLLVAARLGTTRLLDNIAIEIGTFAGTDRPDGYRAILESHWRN

Compound | inhibition
CC(C)Oc1ccc(C2C(C(=O)c3ccco3)=C(O)C(=O)N2CCCN(C)C)cc1 (stereo unspecified) | 0% (inactive)
CCn1cc(C2=NOC(C(=O)Nc3cc(C)nn3-c3ccccc3)C2)c(C)n1 (stereo unspecified) | 0% (inactive)
O=C(CNS(=O)(=O)c1ccc(Br)s1)N1CCN(c2ncccn2)CC1 | 0% (inactive)
COc1ccccc1OCc1ccc(C(=O)NC(C)(C)C)o1 | 2% (inactive)
Cc1nn(C)c(C)c1NC(=O)CSc1nc(Cc2ccccc2)nc2c1cnn2-c1ccccc1 | 2% (inactive)
COc1cccc(C2CC(c3c(Cl)cccc3Cl)n3nc(N)nc3N2)c1 (stereo unspecified) | 0% (inactive)
COCCn1c(N)c(C(=O)Nc2sc3c(c2C(=O)OC)CCCC3)c2nc3ccccc3nc21 | 1% (inactive)
Cc1cc(N=Cc2cc(Br)ccc2O)no1 | 6% (inactive)
CCn1c(SCC(=O)c2ccc3c(c2)OCCO3)nnc1-c1ccco1 | 11% (inactive)
Cc1cc(/C=N/n2cnnc2)c(C)n1-c1ccc(Cl)cc1Cl | 1% (inactive)
O=C(CNC(=O)c1cccs1)NCCN1CCN(c2ccccc2F)CC1 | 0% (inactive)
Cc1ccc(C)c(C(=O)CC2(O)C(=O)N(C)c3ccccc32)c1 (stereo unspecified) | 0% (inactive)
COc1ccc2c(c1)C(C)=CC(C)(C)N2C(=O)CSc1nnc(-c2ccc(C)cc2)o1 | 0% (inactive)
Cc1cc(C)n(-c2nc(C)nc3sc4c(c23)CCC(C)C4)n1 (stereo unspecified) | 0% (inactive)
O=C(c1nc2n(n1)C(c1ccc(Cl)cc1)C=C(c1ccccc1)N2)N1CCOCC1 (stereo unspecified) | 0% (inactive)
O=C(CN1CCC(c2nc3ccccc3s2)CC1)NCc1cccs1 | 3% (inactive)
